From PubChem BioAssay AID588726 (The Scripps Research Institute Molecular Screening Center, 2011)
The whole screen tested about 360,000 compounds, of which about 8,200 (2.3%) were called active. Cut-off read from the data, not from the text of the source: active = inhibition above about 27%; inactive = the rest. For the sample, actives were picked, then their nearest neighbours and some compounds at random.

Biological target: Fructose-bisphosphate aldolase (Mycobacterium tuberculosis (strain ATCC 25618 / H37Rv)) (UniProt P9WQA3)
Sequence (P9WQA3 whole entry, looked up): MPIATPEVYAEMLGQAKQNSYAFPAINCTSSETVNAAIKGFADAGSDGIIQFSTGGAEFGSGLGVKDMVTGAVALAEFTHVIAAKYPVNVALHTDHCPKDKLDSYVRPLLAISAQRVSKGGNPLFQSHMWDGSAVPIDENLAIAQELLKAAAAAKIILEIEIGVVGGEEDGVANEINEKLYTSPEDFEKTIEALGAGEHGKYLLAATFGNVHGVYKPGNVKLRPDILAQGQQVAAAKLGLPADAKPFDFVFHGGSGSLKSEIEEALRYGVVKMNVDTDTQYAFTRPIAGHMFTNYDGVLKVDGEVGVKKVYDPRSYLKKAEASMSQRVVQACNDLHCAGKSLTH
Experiment: M. tuberculosis aldolase activity blockers – biochemical, fluorescence, strain H37Rv, primary screen (AID 588726);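 note: 0% = vehicle and 100% = reference inhibitor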
Details: purified M. tuberculosis FBA, fluorescence read-out, at 1 µM, hits give high values

| Compound | inhibition |
| --- | --- |
| c1ccc2cc(CCCc3cc4ccccc4cn3)ncc2c1 | 5.36% (inactive) |
| O=C(CN(C(=O)c1csnn1)c1cccc(Cl)c1)NC1CCCC1 | 2.14% (inactive) |
| Cc1cc(C)cc(NC(=O)CSc2ccccc2)c1 | 70.8% (active) |
| Cc1ccc(-n2cc(CN(C)Cc3nccn3C)c(-c3cccc(C)c3)n2)cc1 | -2.31% (inactive) |
| CCN(CC)c1ccc2cc(C(=O)O)c(=O)oc2c1 | 36.2% (active) |
| O=C1C2C3C=CC(C3)C2C(=O)N1c1ccc(S(=O)(=O)Nc2nccs2)cc1 (configuration not stated) | -2.35% (inactive) |
| CC(=O)NS(=O)(=O)c1ccc(NC(=O)/C=C/c2ccccc2Cl)cc1 | 6.43% (inactive) |
| CC(C)(C)NS(=O)(=O)c1ccc(NC(=O)C2CCCO2)cc1 (configuration not stated) | 0.12% (inactive) |
| O=C1c2ccccc2NC(c2ccccc2O)N1NS(=O)(=O)c1ccccc1 (configuration not stated) | 7.05% (inactive) |
| COCCCN1C(=O)C(=O)/C(=C(/O)c2ccc(S(=O)(=O)N3CCOCC3)cc2)C1c1ccc(F)cc1 (configuration not stated) | 4.42% (inactive) |
| COc1ccc(CCN2CC(C(=O)OCC(=O)NCc3ccccc3Cl)CC2=O)cc1OC (configuration not stated) | -0.32% (inactive) |
| Cc1c(CC(=O)NCC(=O)NCC(=O)O)c(=O)oc2cc3oc4c(c3cc12)CCCC4 | 16.6% (inactive) |
| Cc1ccc(CCCOC(=O)C[N+]2(C)CCCC2)cc1 | 2.21% (inactive) |
| Cc1cc(=O)oc2c(C)c(OCC(=O)NCCN3CCOCC3)ccc12 | 16% (inactive) |
| N#Cc1c(N)n(CCOC(=O)c2ccc(Cl)cc2)c2nc3ccccc3nc12 | 69.1% (active) |
| Fc1ccc(-c2nnc(CSc3nnc(-c4ccc5c(c4)OCO5)o3)o2)cc1 | -2.07% (inactive) |
| CC(C)c1nc(N2CCOCC2)c(C#N)c2c1COC(C)(C)C2 | 48.2% (active) |
| COc1cccc(NC(=O)CN(C)C(=O)/C=C/c2cc(OC)ccc2OC)c1 | 57.2% (active) |
| Cc1nnc(SCC(=O)Nc2ccc(S(=O)(=O)Nc3ccc(Cl)nn3)cc2)s1 | -1.39% (inactive) |
| O=c1c2ccccc2nc(-c2ccccc2)n1-c1ccccn1 | -4.31% (inactive) |
| CC(C)c1cc(C(=O)N(C)C2CCCN(Cc3ccccc3F)C2)n(C)n1 (configuration not stated) | 2.62% (inactive) |
| CCOc1ccccc1C1CC(c2ccccc2)Nc2nc(N)nn21 (configuration not stated) | 35.6% (active) |
| NS(=O)(=O)c1cc(C(=O)OCC(=O)NNC(=O)c2ccccc2)ccc1Cl | -1.72% (inactive) |

| Compound | inhibition |
| --- | --- |
| COc1ccc(NC(=O)CN(C)C(=O)c2cc(-c3ccc(C)o3)nc3ccccc23)cc1 | 71.2% (active) |
| CC/C(C)=N/Nc1nc2sc3c(c2c(=O)[nH]1)CC(C)(C)OC3 | 21.5% (inactive) |
| CC(C)C(c1nnnn1C(C)(C)C)N1CCN(Cc2cccnc2)CC1 (configuration not stated) | 0.62% (inactive) |
| O=C1c2ccccc2C(=O)C1c1ccccc1 | 4.16% (inactive) |
| Cc1c(OC(C)C(=O)N[C@@H](Cc2ccccc2)C(=O)O)ccc2c3c(c(=O)oc12)CCCC3 (some centres not stated) | 57.5% (active) |
| CCOc1ccc(-c2nc(C)sc2CC(=O)O)cc1 | 5.29% (inactive) |
| COCCn1c(SCC(=O)N2CCCCCC2)nc2c(c1=O)SCC2 | -1.33% (inactive) |
| COc1ccc(-c2csc3ncnc(Oc4ccc5c(C)cc(=O)oc5c4)c23)cc1 | 2.35% (inactive) |
| COc1ccc(C)cc1NC(=O)c1cc(-c2ccccc2)nc2c1cnn2C(C)C | 1.87% (inactive) |
| O=C(NCc1cccnc1)c1cc(S(=O)(=O)N2CCOCC2)c(Cl)cc1Cl | -0.2% (inactive) |
| N#CCC(=O)NC1CCC(CC2CCC(NC(=O)CC#N)CC2)CC1 (configuration not stated) | 3.18% (inactive) |
| Cc1ccc(-c2nc(COC(=O)c3c(C)noc3C)cs2)cc1 | 1.63% (inactive) |
| O=C(Nc1nncs1)c1ccccc1NS(=O)(=O)c1cccs1 | 75% (active) |
| O=C1C2C3C=CC(C3)C2C(=O)N1c1ncc([N+](=O)[O-])s1 (configuration not stated) | 0.42% (inactive) |
| CCOC(=O)N1CCN(C(=O)c2n[nH]c(=O)c3ccccc23)CC1 | -0.89% (inactive) |
| Cc1ccc(S(=O)(=O)N2C[C@]3(O)C[C@@H]4C(=O)N(c5ccccc5)C(=O)[C@@H]4C[C@]3(OC(=O)NC3CC3)C2)cc1 | 0.49% (inactive) |
| Cc1ccc(NC(=O)CN2CCc3ccccc3C2)cc1C | 0.22% (inactive) |
| CCCNC(=S)NC1CC2CCCC(C1)N2CC(C)C (configuration not stated) | 0.49% (inactive) |
| O=S1(=O)CC/C(=N\Nc2ccc(F)cc2)c2ccsc21 | 0.47% (inactive) |
| C=CCOc1cccc(C2NC(=O)c3ccccc3O2)c1 (configuration not stated) | 5.49% (inactive) |
| CCN(C(=O)Nc1cccc2ccccc12)c1ccccc1 | 75.4% (active) |
| O=C(NCC1CCCO1)c1cc2c([nH]c3ccccc32)c(-c2ccc(F)cc2)n1 (configuration not stated) | 14% (inactive) |
| Cc1cc(NC(=O)CCN2CCN(Cc3ccccc3)CC2)ccc1Br | 0.67% (inactive) |

| Compound | inhibition |
| --- | --- |
| CN1OC[C@@H]2CN(C(=O)C(C)(C)C)[C@H](c3ccc(-n4ccnc4)cc3)C[C@@H]21 | 3.11% (inactive) |
| CCOC(=O)[C@H]1[C@H]2COc3ccc(C)cc3[C@@H]2N2C(=O)CN(Cc3ccc(F)cc3)C(=O)[C@@]12C | 0.55% (inactive) |
| CN(C)S(=O)(=O)c1ccc(N/C=C(\[N+](=O)[O-])S(=O)(=O)c2ccccc2)cc1 | 57.2% (active) |
| CN1C(=O)c2ccc(NC(=O)c3c(F)c(F)c(F)c(F)c3F)cc2C1=O | 37.5% (active) |
| Fc1ccc(N2N=C(c3cccs3)CC2c2ccco2)c(F)c1 (configuration not stated) | 102% (active) |
| COc1ccc(S(=O)(=O)N2CCN(c3cnccn3)CC2)cc1 | 2.14% (inactive) |
| CCCCC1N2CC3([N+](=O)[O-])CN1CC([N+](=O)[O-])(C2)C3(C)C (configuration not stated) | 2.82% (inactive) |
| CCOc1ccc(C(=O)NC(=S)Nc2ccc(N3CCOCC3)c(Cl)c2)cc1[N+](=O)[O-] | 11% (inactive) |
| Cc1c(CCC(=O)N[C@@H](CC(C)C)C(=O)O)c(=O)oc2c(C)c3oc4c(c3cc12)CCCC4 | 13.8% (inactive) |
| CCc1ccc(OCC(=O)N(Cc2ccccc2)C2CCS(=O)(=O)C2)cc1 (configuration not stated) | 4.66% (inactive) |
| O=C(CCNC(=O)c1ccc(Br)cc1)NCC(c1ccco1)N1CCCCC1 (configuration not stated) | -0.35% (inactive) |
| CC[C@]12c3[nH]c4cc(CCC(=O)N(C)C)ccc4c3CCN1C(=O)[C@@H](CC(=O)NCC13CC4CC(CC(C4)C1)C3)C[C@@H]2C(=O)N1CCN(C(=O)C2CC2)CC1 | 0.95% (inactive) |
| Cc1nc(NCCN)c(C#N)c2c1COC(C)(C)C2 | 27.9% (active) |
| Cc1ccc(NC(=O)CCCNC(=O)c2ccc(Cl)cc2)cc1S(=O)(=O)N1CCOCC1 | 1.07% (inactive) |
| Cn1ncc2c(N3CCCCC3)nc(NCCCO)nc21 | -2.65% (inactive) |
| COc1ccc(C(C(=O)NC2CCCC2)N(CCCO)C(=O)Cn2nnc(-c3ccc(C)o3)n2)cc1 (configuration not stated) | 0.22% (inactive) |
| CCC(C)(C)NC(=O)CN(C(=O)CCC(=O)Nc1cc(C)ccn1)c1ccc2c(c1)OCCO2 | -0.12% (inactive) |
| O=C(Nc1cccc(Cl)c1)c1cncn1-c1ccc(F)cc1 | 6.15% (inactive) |
| CC=CCn1c(SCCCc2ccccc2)nc2c1c(=O)[nH]c(=O)n2C | 4.11% (inactive) |
| COc1ccc(C2CC(c3ccc(Cl)cc3Cl)Nc3nc(N)nn32)cc1OC (configuration not stated) | 0.41% (inactive) |
| CCN(CCn1cccn1)Cc1nc(-c2ccc(C(=O)OC)cc2)no1 | 0.65% (inactive) |
| CCN(C(=O)Cc1c(C(=O)O)n(CC)c2ccccc12)c1ccccc1C | 0.97% (inactive) |
| Cc1ccc(C(=O)NC2CCN(C(=O)Nc3ccccc3Cl)CC2)cc1 | -1.09% (inactive) |

| Compound | inhibition |
| --- | --- |
| CCc1c(C)nc2c(OC)cccc2c1Cl | 6.78% (inactive) |
| CCOC(=O)c1cc(C(C)C)sc1NC(=O)COC(=O)c1nccnc1N | 55.2% (active) |
| Cc1ccccc1C1CC(c2cccs2)=NN1S(C)(=O)=O (configuration not stated) | -0.14% (inactive) |
| CO[C@H]1[C@@H]2C=CO[C@@H](O[C@H]3O[C@@H](CO)[C@H](O)[C@@H](O)[C@@H]3O)[C@@H]2[C@@]2(CO)O[C@@H]12 | 2.4% (inactive) |
| CCN(CC)c1ccc([N+](=O)[O-])cc1C(=O)O | -17.9% (inactive) |
| Cc1ccc(C(=O)NNC(=O)OC(C)(C)C)c(Cl)c1 | -0.17% (inactive) |
| Clc1ccc(Cl)c(Oc2ccc(Oc3nc(Cl)ccc3Cl)cc2)n1 | 4.19% (inactive) |
| Cn1cc(-c2ccccc2)cc(C#N)c1=O | 50.3% (active) |
| COc1ccccc1C(=O)NCC(=O)NCCSc1ccc(Br)cc1 | -1.16% (inactive) |
| CC1(C)CC(=O)C=C(c2ccc(COC(=O)c3cc(F)cc(F)c3)cc2)C1=O | -0.96% (inactive) |
| Cc1cnc(C(=O)OCC(=O)N2CCc3ccccc32)cn1 | 69% (active) |
| CC(c1nnc(SCC(=O)Nc2sccc2C#N)n1-c1ccc(Cl)cc1)N(C)C (configuration not stated) | -0.06% (inactive) |
| c1ccc2c(c1)CSc1sccc1C2=C1CCNCC1 | 4.51% (inactive) |
| C/C(=N\NC(=O)c1cc(-c2ccc(O)cc2)nc2ccccc12)c1cccnc1 | 0.88% (inactive) |
| COC(=O)c1cc(CNC(=O)CC(C)c2ccccc2)ccc1OC (configuration not stated) | -0.38% (inactive) |
| CSCCNC(=O)c1ccc2nc(Cc3ccccc3F)oc2c1 | 3.27% (inactive) |
| Oc1ccc(C2Nc3cccc4cccc(c34)N2)cc1 | -2.34% (inactive) |
| Cc1ccc(-n2nc3c(c2NC(=O)c2ccc4c(c2)OCO4)CSC3)c(C)c1 | 0.86% (inactive) |
| C[C@H](OC(=O)n1ccnc1)[C@@H]1O[C@@]2(C)CCC[C@@H]1O2 | -0.83% (inactive) |
| CC1CCN(CC(=O)Nc2nccs2)CC1 | -1.23% (inactive) |
| CSCC(=O)N1CCCC(C(=O)c2cc(F)ccc2F)C1 (configuration not stated) | -1.12% (inactive) |
| COCC(=O)N(C)[C@H]1C[C@H]2c3cc(Oc4ccccc4C)ccc3CCN2C(=O)[C@H]1[C@H](C)O | 0.95% (inactive) |
| CCC(C)N(C(=O)CSc1ncnc2c1cnn2-c1ccccc1)C1CCS(=O)(=O)C1 (configuration not stated) | -2.78% (inactive) |
